Experimental data published in article PMC4336329 (PLoS ONE, 2015).
The campaign covered roughly 310,000 compounds. About 14,000 (4.5%) showed an effect of 50% or more. The effect is printed as a negative number. This is one part of a sample in which strong results are shown more often than they occur.

Target: human ether-à-go-go-related gene (hERG) potassium channel (human, UniProt Q12809)
Assay: primary screen, population patch clamp on CHO cells stably expressing hERG; higher = less effect of the substance
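Note: peak tail current of the secondary pulse compared with the same well before compound.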

human ether-à-go-go-related gene (hERG) potassium channel, sequence (Q12809 whole entry, looked up): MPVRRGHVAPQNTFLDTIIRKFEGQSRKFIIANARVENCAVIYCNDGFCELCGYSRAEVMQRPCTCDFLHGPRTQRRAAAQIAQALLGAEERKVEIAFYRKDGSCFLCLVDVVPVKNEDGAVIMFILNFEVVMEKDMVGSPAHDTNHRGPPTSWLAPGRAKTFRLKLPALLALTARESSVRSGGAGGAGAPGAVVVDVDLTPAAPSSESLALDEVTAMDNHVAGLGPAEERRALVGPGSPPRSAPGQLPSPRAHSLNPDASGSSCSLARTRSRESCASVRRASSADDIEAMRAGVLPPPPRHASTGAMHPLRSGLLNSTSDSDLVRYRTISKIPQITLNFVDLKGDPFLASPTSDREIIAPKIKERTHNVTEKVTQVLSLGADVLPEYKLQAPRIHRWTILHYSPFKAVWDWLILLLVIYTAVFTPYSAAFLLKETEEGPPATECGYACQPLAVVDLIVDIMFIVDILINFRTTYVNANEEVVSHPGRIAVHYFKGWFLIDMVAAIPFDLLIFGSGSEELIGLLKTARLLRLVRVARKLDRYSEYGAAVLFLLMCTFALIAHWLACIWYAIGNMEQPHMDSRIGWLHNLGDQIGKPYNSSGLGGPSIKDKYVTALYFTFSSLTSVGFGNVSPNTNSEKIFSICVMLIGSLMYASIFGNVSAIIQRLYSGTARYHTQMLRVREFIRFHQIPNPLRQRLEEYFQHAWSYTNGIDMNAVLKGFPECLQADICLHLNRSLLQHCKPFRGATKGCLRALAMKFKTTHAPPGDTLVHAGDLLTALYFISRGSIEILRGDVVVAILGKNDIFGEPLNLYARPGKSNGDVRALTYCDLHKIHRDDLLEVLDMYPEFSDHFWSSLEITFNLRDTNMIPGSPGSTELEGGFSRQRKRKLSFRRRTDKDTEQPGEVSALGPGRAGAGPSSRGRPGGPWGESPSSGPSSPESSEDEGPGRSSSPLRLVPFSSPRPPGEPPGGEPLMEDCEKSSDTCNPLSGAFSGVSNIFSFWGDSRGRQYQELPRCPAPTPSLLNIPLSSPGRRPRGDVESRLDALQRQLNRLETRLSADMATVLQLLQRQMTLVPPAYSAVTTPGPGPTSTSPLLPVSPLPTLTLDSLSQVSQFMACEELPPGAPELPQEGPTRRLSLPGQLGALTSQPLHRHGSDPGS

Structure (SMILES)	hERG current change (%, negative = inhibition) at 10uM [%]
CCOC(=O)c1ccc(N=C2C(=S)N(c3ccc(C(=O)OCC)cc3)C(=N)N2/N=C/c2ccccc2)cc1	-52.7
CC(=O)NC(CC(=O)Nc1cccc(S(=O)(=O)N2CCCCC2)c1)c1ccccc1 (stereo not drawn)	-1.76
CN(CC(=O)Nc1ccc(Cl)c(Cl)c1)CC(=O)Nc1ccc2c(c1)OCO2	-3.52
CN1CCN(C2Cc3ccccc3Sc3cc(C(F)(F)F)ccc32)CC1.O=C(O)/C=C\C(=O)O (stereo not drawn)	-70.2
Cc1ccc2c(c1)NCCO2	4.46
Cn1ncc2c(N3CCCCC3)nc(NCCCO)nc21	11.9
O=C(NC(Cc1c[nH]c2ccccc12)C(=O)OCC(=O)c1cccc2ccccc12)c1cccs1 (stereo not drawn)	0.359
O=C(NCCNCc1ccc(F)cc1)c1ccco1.O=C(O)C(=O)O	9.99
CC(NC(=S)NC1CCCCC1)c1ccc(C(C)(C)C)cc1 (stereo not drawn)	10.6
Cc1nn(Cc2ccc(F)cc2Cl)c(C)c1[N+](=O)[O-]	-1.01
CCOC(=O)c1c(-n2c(C)cc(C=C3C(=O)NC(=S)NC3=O)c2C)sc2c1CCCC2	-5.55
Cc1ccc(C(=O)/C=C/c2ccc(-c3ccccc3[N+](=O)[O-])o2)cc1	12.5
Cc1ccc(NC(=O)Cn2c(CCC(=O)O)ccc2-c2cccs2)cc1	-2.61
CC(=O)c1ccc(N2CCN(C(=O)C3CCCN(c4ncnc5c4nc4n5CCCCC4)C3)CC2)cc1 (stereo not drawn)	-75.4
CCOCCCNC(=O)Cn1cnc2c(cnn2-c2ccc(C)c(C)c2)c1=O	3.91
CCN(c1ccccc1)S(=O)(=O)c1ccc(Cl)c(NC(=O)CN2CCN(C)CC2)c1	-59.2
CCOC(=O)C1(CC2CC2)CCN(Cc2cnc(-c3ccccc3C)nc2)CC1	-10.4
O=C(c1cnn(-c2ccccc2)c1-n1cccc1)N1CCN(C2CCCCC2)CC1	-67.2
C/C(=N/NC(=O)CNC(=O)Cc1ccc(Cl)cc1)c1ccco1	4.04
Cl.O=C(CCN1CCCC1)Nc1ccccc1	4.69
CCCn1c(NCc2cc(OC)ccc2OC)nc2ccccc21	-51.3
CCOc1ccc(OCC)c(NC(=O)CN2CCN(c3cc(C)ccc3C)CC2)c1.Cl	-9.35
O=C(NCc1ccccn1)c1c(Cl)cccc1Cl	2.78
CCN1CCC[C@H]1CNC(=O)c1c(OC)ccc(Br)c1OC.Cl	-12.2
N=c1c2c(ncn1Cc1ccco1)Oc1ccc3ccccc3c1C2c1ccccc1 (stereo not drawn)	-6.08
CCN(CC)C(=O)C1CCCN(C/C=C/c2ccccc2)C1 (stereo not drawn)	-40.8
CN(CC(O)COc1ccc2ccccc2c1)C1CCCCC1.Cl (stereo not drawn)	-45.2

Structure (SMILES)	hERG current change (%, negative = inhibition) at 10uM [%]
CCCCCn1c(CN2CCN(c3cccc(Cl)c3)CC2)nc2c1c(=O)n(C)c(=O)n2C	-35.3
O=C(NCC1CCCO1)c1ccc(CSCc2cccc(F)c2)o1 (stereo not drawn)	-7.59
CCn1cc(C(=O)N2CCN(c3ccc(OC)cc3)CC2)c2cc(OC)c(OC)cc2c1=O	-33.8
Nc1ccc(C#Cc2c(-c3ccsc3)oc3ccc(N4CCOCC4)cc23)cc1	5.98
COCc1cc(=O)n2[nH]c(-c3cccc(Br)c3)cc2n1	-24.2
COc1ccc(Nc2c3c(nc4ccc(C)cc24)CCC3)cc1.Cl	-78.3
O=C(COc1ccccc1)N1CCN=C1c1ccccc1	-77.5
CCOC(=O)c1ccccc1CN1C(=O)c2ccccc2S1(=O)=O	-11.1
Cc1ccc(NC(=S)NCCN(C2CCCCC2)C2CCCC2)cc1	-72
COc1ccc(C2C3=C(CC(C)(C)CC3=O)Nc3c2c(=O)[nH]c(=O)n3Cc2ccccc2)cc1 (stereo not drawn)	8.57
CN(CC(=O)Nc1cccnc1)S(=O)(=O)c1ccc(Br)cc1	-21.3
O=C(NCc1ccccc1)C1CCN(S(=O)(=O)c2ccc(Cl)cc2)CC1	3.16
CCOc1ccc(CN(C)CC(O)COC(c2ccc(OC)cc2)c2ccc(OC)cc2)cc1 (stereo not drawn)	-77.4
COc1ccc(S(=O)(=O)N(C)c2ccc(C(=O)NCc3ccncc3)cc2)cc1	-18.8
COc1ccc(OCCN2C(=O)NC3(CCc4ccccc4C3)C2=O)cc1 (stereo not drawn)	-49.7
CC(NC(=O)C1CCN(S(=O)(=O)c2ccc3c(c2)NC(=O)CO3)CC1)c1ccccc1 (stereo not drawn)	-7.39
O=C(Cc1cn2ccsc2n1)Nc1nc2c(s1)CCCC2	-0.221
CC(C)c1ccc(NC(=O)[C@@H](C)NC(=O)[C@@H]2Cc3ccccc3CN2)cc1	-29.2
COc1ccccc1NC(=O)N(CCN(C)C)Cc1cc2cc(C)ccc2[nH]c1=O	-50.2
Cc1ccc(NC2=NCC(=O)N2Cc2ccc3c(c2)OCO3)c(C)c1	-1.91
[Br-].c1ccc(-c2c[n+]3c(n2-c2ccccc2)CCC3)cc1	-3.72
CCCC(=O)N1CCN(C2=NS(=O)(=O)c3ccccc32)CC1	-3
CCS(=O)(=O)Nc1ccc(-c2cc(-c3ccccc3)c3cc(C)ccc3n2)cc1	0.812
O=C(NCc1ccc(F)cc1)c1ccc(N2CCOCC2)c([N+](=O)[O-])c1	-39.6
CC1(C)CC(=O)c2cc(OCC(=O)NCCN3CCCc4ccccc43)ccc2O1	-47.5
Cc1cccnc1NC(=O)CNC(=O)C12CC3CC(CC(Cl)(C3)C1)C2	13
Cc1ccc(OCCNC(=O)CNC(=O)c2ccc(C)cc2)cc1	9.37
